# From PubChem BioAssay AID588852 (The Scripps Research Institute Molecular Screening Center, 2011)
# Out of some 360,000 compounds screened, about 4,600 (1.3%) were called active. The sample as a whole holds a higher share of actives than the screen did. Unmarked numbers belong to inactive results.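 The calls were made as follows: active = percent inhibition above its own plate's cutoff, namely the mean of that plate's compound wells plus 3 SD; inactive = the rest.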
# Molecular target: Muscarinic acetylcholine receptor M1 (Homo sapiens) (UniProt P11229)
# Sequence (P11229 whole entry, looked up): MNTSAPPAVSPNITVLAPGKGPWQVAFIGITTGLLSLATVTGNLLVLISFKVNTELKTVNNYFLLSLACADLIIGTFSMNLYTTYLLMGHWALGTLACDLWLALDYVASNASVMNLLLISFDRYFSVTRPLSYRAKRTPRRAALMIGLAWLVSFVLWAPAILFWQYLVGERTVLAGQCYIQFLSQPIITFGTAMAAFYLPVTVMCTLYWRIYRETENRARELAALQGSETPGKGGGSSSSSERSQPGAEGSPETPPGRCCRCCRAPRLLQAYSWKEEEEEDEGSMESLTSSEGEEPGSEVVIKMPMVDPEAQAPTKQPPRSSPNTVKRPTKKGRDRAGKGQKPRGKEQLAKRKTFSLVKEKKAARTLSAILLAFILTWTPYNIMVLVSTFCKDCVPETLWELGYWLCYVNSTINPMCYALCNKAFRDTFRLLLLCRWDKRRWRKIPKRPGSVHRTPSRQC
# Experiment: CHRM1 blockers of acetylcholine calcium response – CHO-K1 cells, Fluo-8 calcium fluorescence, 1536-well, primary screen (AID 588852);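 also: peak over basal fluorescence ratio during 140 s after agonist addition; 0% = ACh EC80 plus DMSO and 100% = DMSO alone without agonist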
# Settings: CHO-K1 hM1, Fluo-8 calcium fluorescence, ACh EC80 antagonist; at 3 µM; stronger effect = higher value
row,SMILES,inhibition
1,Cn1cnnc1Sc1ccc(CN2CCN(C3CCCC3)C(CCO)C2)o1 (centres undefined),25.2% (active)
2,COc1ccc2[nH]c(=O)c(CN(Cc3cccnc3)S(=O)(=O)c3ccccc3F)cc2c1,30.8% (active)
3,CN(Cc1ccc(F)cc1Cl)S(=O)(=O)c1cccs1,-6.7%
4,Fc1cccc2ncnc(OCc3ccccc3)c12,-13.7%
5,COc1cc(C(=O)N(C)Cc2cccc(OC)c2OC)ccc1OCC(=O)Nc1cccc(C(F)(F)F)c1,5.88%
6,O=C(NCC(O)c1nc2ccccc2[nH]1)c1ccc(Br)cc1 (centres undefined),-13.3%
7,COc1ccc(NC(=O)C2Cc3c(-c4ccc5c(c4)OCO5)ccnc3O2)cn1 (centres undefined),-14.1%
8,Cc1ccc2c(NC(=O)C3CC3)cccc2n1,-22.4%
9,O=C(Cn1cc(C(F)(F)F)ccc1=O)Nc1ccc2c(c1)OCCO2,-0.29%
10,C#CC(CCN1CCCCC1)(OC)c1ccccc1 (centres undefined),93.9% (active)
11,COc1cc(-c2nc(S(=O)(=O)c3ccc(Cl)cc3)c(N(C)C)o2)cc(OC)c1OC,-1.63%
12,O=S1(=O)CC(N2CCN(c3ccccn3)CC2)CN1Cc1ccc(F)cc1 (centres undefined),-1.35%
13,CC(=O)N1C[C@@H](CO)[C@@H](N(C)C(=O)c2ccco2)C[C@H]1c1ccccc1,30.9%
14,CN(CC(=O)NCCc1ccccc1)S(=O)(=O)c1cnc[nH]1,-5.57%
15,CC(OC(=O)c1ccc(NC(=O)CC#N)cc1)C(=O)Nc1ccc(S(=O)(=O)N2CCCC2)cc1 (centres undefined),32.6%
16,COc1ccc(NC(=O)N2CCC(Cc3ccccc3)CC2)cc1,-2.81%
17,Cc1ccc(OCCCCN2CCCCC2)c(Br)c1,22.6%
18,CC(=O)c1nn(-c2ccccc2)c(=Nc2ccccc2)cc1C,2.25%
19,CCOC(=O)c1cc2cc(C)ccc2[nH]1,6.42%
20,Cc1cc2nc(-c3ccc(Cl)cc3)c(Cc3cccc(F)c3)n2c(C)c1Br,0.42%
21,CCCN1CNC(=S)N(CCc2ccccc2)C1,-6.28%
22,Cc1cccc(-c2nc3ccc(C(=O)NCCN4CCN(C)CC4)cc3nc2-c2cccc(C)c2)c1,46.9% (active)
23,CC(C)(O)C#Cc1ccc(CNC[C@H]2O[C@@H](n3cnc4c(=O)[nH]c(N)nc43)[C@H](O)[C@@H]2O)s1,3.48%

row,SMILES,inhibition
1,COc1ccccc1C(=O)Nc1ccc(C)c(S(=O)(=O)N2CCCCC2)c1,5.17%
2,CC1=C(C(=O)N2CCOCC2)CC(CC(=O)NCc2cccs2)C(=O)N1CCCN1CCCC1=O (centres undefined),4.82%
3,CCOC(=O)N1CCN(C(=O)c2nn(-c3ccc(C)cc3)c(=O)c3c2c2ccccc2n3C)CC1,3.41%
4,CC1=C(C(=O)N2CCOCC2)CC(CC(=O)NCCCN(C)C)C(=O)N1Cc1ccc(C(C)(C)C)cc1 (centres undefined),-15.7%
5,CSCCC(NC(=O)c1ccccc1)C(=O)N1CCN(Cc2ccc(Cl)cc2)CC1 (centres undefined),31.4% (active)
6,CC(C)OCC(O)CN1CCN(C(c2ccccc2)c2ccccc2)CC1 (centres undefined),24.4%
7,CCCCNc1c(-c2ccc(OC)c(Sc3ccc(OC)cc3)c2)nc2ccc(Cl)cn12,19.9%
8,CCc1ccc(C(=O)OCC(=O)NCC(F)(F)F)cc1,-11.6%
9,C[C@@H]1CN([C@@H](C)CO)C(=O)CCCn2nncc2CO[C@H]1CN(C)Cc1ccc(C(F)(F)F)cc1,-8.15%
10,CC1(C)Cc2c(cnn2-c2cccc(F)c2)C(NC(=O)c2cc[n+]([O-])cc2)C1 (centres undefined),9.23%
11,O=C(CN1C(=O)/C(=C\c2ccc(C(F)(F)F)cc2)Sc2ccccc21)NCc1ccco1,13.9%
12,CCC(C)(C)c1ccc(Oc2ccc(NC(=O)COC(=O)C3=COCCO3)cc2)cc1,24.8% (active)
13,O=C(Cc1ncc(C(F)(F)F)cc1Cl)Nc1cccc(Br)c1,0.3%
14,CN(CCOc1ccccc1)Cc1nc2cc(Cl)ccc2c(=O)[nH]1,-3.58%
15,c1ccc2c(c1)OCC(CNc1ncnc3nc[nH]c13)O2 (centres undefined),101% (active)
16,c1ccc2cc3[nH]c(CN4CCCCC4)nc3cc2c1,-5.8%
17,CC(=O)N1CCCc2cc(S(=O)(=O)N3CCCC(C(=O)N4CCN(c5cccc(Cl)c5)CC4)C3)ccc21 (centres undefined),57.1% (active)
18,CCOc1cc(/C=N/NC(=O)c2ccc(CSc3nncn3C)cc2)ccc1OCC(=O)N1CCOCC1,-1.07%
19,O=C(Nc1ccc(S(=O)(=O)N2CCCCC2)cc1)C1CC(=O)N(c2ccc(F)cc2)C1 (centres undefined),-6.03%
20,CN1CCN(CCCCOc2ccccc2-c2ccccc2)CC1,-6.34%
21,CC1CCN(CCCn2c(SCC(=O)NC3CCCC3)nc3ccccc3c2=O)CC1,31.2% (active)
22,CC(=O)N1CCN(Cc2cc(=O)oc3cc(C)ccc23)CC1,-6.95%
23,CCCCC[C@@H]1C=C(C(=O)OCC)[C@H](c2ccccc2)N1S(=O)(=O)c1ccc(C)cc1,7.33%

row,SMILES,inhibition
1,CCCC(=O)N1CCC1(C)C(=O)NCc1ccc(SC)cc1 (centres undefined),-8.63%
2,CCOC(=O)C1CCN(Cc2nnc(-c3cccc(Br)c3)o2)CC1,35.9% (active)
3,COc1ccccc1CC1(C)C(=O)Nc2ccc(OC(F)(F)F)cc21 (centres undefined),-12.6%
4,CCc1ccc(NC(=O)C(=O)N/N=C(\C)CC(=O)NCCOC)cc1,-7.5%
5,CC(Oc1cc2oc(=O)c3c(c2cc1Cl)CCCC3)C(=O)NCc1ccncc1 (centres undefined),1.37%
6,C=CCOC(=O)C1=C[C@@H](c2ccc3c(c2)OCO3)C[C@@H](OCCCCO)O1,-1.17%
7,COc1ccc(C(C(=O)NC2CCCCC2)N(C(=O)Cc2c[nH]c3ccccc23)c2ccccc2)cc1OC (centres undefined),-2.89%
8,Cc1ccn2c(=O)c(C(=O)NCCC3=CCCCC3)c(O)nc2c1,-8.96%
9,O=C(NN1C(=O)C2C3C=CC(O3)C2C1=O)c1ccccc1 (centres undefined),-6.53%
10,Nc1c(C(=O)c2cccs2)sc2nsc(SCCN3CCCCC3)c12,44.1% (active)
11,Cc1ccc(S(=O)(=O)N2CCOCC2)cc1C(=O)OC1CCCCC1=O (centres undefined),0.72%
12,Clc1cccc(Cl)c1Cn1nnc(-c2cccs2)n1,-2.1%
13,CCN(CC(=O)Nc1ccc(S(=O)(=O)N2CCCC2)cc1)CC(=O)Nc1cccc(OC)c1,-10.7%
14,CCCc1nc2c3ccccc3ccn2c1Cc1ccccc1C(F)(F)F,0.78%
15,CCn1ccnc1CNC(=O)CC1C(=O)NCCN1CCCc1ccccc1 (centres undefined),-10.2%
16,COc1ccccc1C(=O)NN1C(=O)C2C3C=CC(O3)C2C1=O (centres undefined),1.11%
17,CN(C)CCOC1c2ccccc2-c2ccccc21,12.7%
18,CCNC(=S)NNC(=O)C1CCN(Cc2ccccc2)CC1,-7.27%
19,CC(=O)Nc1cc(-c2ccccc2F)cn2c(-c3cccc(C(F)(F)F)c3)cnc12,-3.02%
20,O=C(NCC1CCCO1)c1cc2c([nH]c3ccccc32)c(-c2ccc(F)cc2)n1 (centres undefined),42.6% (active)
21,Cc1ccc(S(=O)(=O)N2CCN(Cc3cccc(C)c3O)CC2)cc1,4.67%
22,CCN(CC)S(=O)(=O)c1ccc(OC(C)C)c(N)c1,-11.4%
23,O=C(NCCCn1ccnc1)c1cc2c(s1)CCCC2,-5.2%

row,SMILES,inhibition
1,CC1(C)Cc2c(sc3nc4n(c(=N)c23)CCCCC4)CO1,53.3% (active)
2,CSc1nc(C)nc(C2CC2)c1C#N,-5.81%
3,CCCNC(=S)NC1CC2CCCC(C1)N2CC(C)C (centres undefined),29.5%
4,CCN(CCCNC(=O)CSc1cc(=O)n(C)c2cc(Cl)ccc12)Cc1ccccc1,2.6%
5,Cc1sc2ccccc2c1CNC[C@H]1O[C@@H](n2ccc(=O)[nH]c2=O)[C@H](O)[C@@H]1O,-6.07%
6,CC(=O)c1c(C)[nH]c(C(=O)COC(=O)c2cccs2)c1C,10.1%
7,CC1=NC2(CCCc3c2no[n+]3[O-])N(O)C1(C)C (centres undefined),0.36%
8,CC(=O)c1c(N)n(C)c(=O)n(C)c1=O,-33.5%
9,COc1ccc(C(=O)NC(=S)NC2CCCCC2)cc1,-6.7%
10,Nc1nc2c(ncn2[C@@H]2O[C@H](CNS(=O)(=O)N3CCc4ccccc4C3)[C@@H](O)[C@H]2O)c(=O)[nH]1,-4.64%
11,COc1ccccc1N1CCN(CCCCOc2ccc(F)cc2)CC1,30.4% (active)
12,COc1ccc(S(=O)(=O)N2CCN(C(=O)N(C)C)C2C)cc1 (centres undefined),-7.85%
13,COc1ccc(C(=O)NN2C(=O)C3C(c4ccccc4)C=CC(c4ccccc4)C3C2=O)cc1 (centres undefined),27.3% (active)
14,CC(Sc1sc(=S)sc1SC(C)C(=O)O)C(=O)O (centres undefined),1.12%
15,CN1CCN(C2Cc3ccc(Cl)cc3Sc3ccc(F)cc32)CC1 (centres undefined),60% (active)
16,CCOC(=O)c1cccc(NC(=O)CN2C(=O)C3CC=CCC3C2=O)c1 (centres undefined),-6.58%
17,CN(C)Cc1c(C(=O)N/N=C/c2ccccc2OCc2ccc(F)cc2)nnn1-c1nonc1N,-17.7%
18,Cc1cc(C)cc(NC(=O)C(OC(=O)c2ccc(O)cc2)c2ccccc2)c1 (centres undefined),29.5% (active)
19,COc1ccc(C(C)(O)c2nc(-c3cc(F)cc(F)c3)cs2)cc1 (centres undefined),-4.19%
20,COc1cc2ccccc2cc1C(=O)Nc1ccncc1,-10.8%
